Screening data as filed in PubChem BioAssay.
Giardia FBPA inh: inhibitors of Giardia lamblia fructose-1,6-bisphosphate aldolase; A8B2U2; purified Giardia FBPA; Potency, µM (top dose mostly 59.6 µM), for the others: top-dose activity, negative = inhibition, actives largely listed as inhibitors; 0.71% of 290,000 active; also: potency is read from the fitted curve at half-maximal effect; nearly all actives have a fitted effect of over 55% in size
Target sequence (A8B2U2 whole entry, looked up): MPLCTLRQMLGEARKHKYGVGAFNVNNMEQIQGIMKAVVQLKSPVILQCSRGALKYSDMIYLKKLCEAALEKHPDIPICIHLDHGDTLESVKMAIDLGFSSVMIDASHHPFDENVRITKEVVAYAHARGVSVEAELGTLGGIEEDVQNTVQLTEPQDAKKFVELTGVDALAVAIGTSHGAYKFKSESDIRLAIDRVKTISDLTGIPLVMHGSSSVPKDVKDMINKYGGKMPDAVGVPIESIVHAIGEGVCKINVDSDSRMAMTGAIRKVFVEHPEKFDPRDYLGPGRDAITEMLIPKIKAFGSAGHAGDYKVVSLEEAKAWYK
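Giardia FBPA (40 nM reagent) was preincubated 10 min at RT with compound (up to 57.5 uM final), then substrate plus GAPDH/TPI/NAD/arsenate coupling system with diaphorase/resazurin was added; resorufin fluorescence (525/598 nm) was read after 20 min.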
Pf growth 96h: P. falciparum growth inhibition at 96 hours; AID 504834; Potency, µM (highest dose often 28.7 µM), for inactives: at the top dose activity change, negative = inhibition, actives largely listed as inhibitors; 6.9% of 320,000 active; P. falciparum luciferase reporter growth, 96 h; also: potency is read from the fitted curve at half-maximal effect
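Delayed-death screen, second-generation endpoint: infected erythrocytes, 2% hematocrit, 0.05% parasitemia final; 96 hours at 37 C, 5% CO2; luciferase detection reagent; luminescence decrease equals reduced growth.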
HCMV antiviral: inhibitors of human cytomegalovirus; HFF cells, HCMV-luciferase reporter, 72 h; stronger effect = lower value; AID 1259415; 4.5% of 410,000 active; activity change, negative = inhibition, % at 57.5 µM; in the data active = activity change below about -60%; inconclusive = no clear call, values can overlap the other calls; inactive = above about -39%
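Two compound doses tested in HFFs infected with HCMV-luciferase, MOI 1 PFU/cell, 72 h at 37C. Lysate luminescence read with OneGlo; data normalized against buffer-only and 10uM Salinomycin inhibitor controls.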
Sm TGR block: inhibitors of Schistosoma mansoni thioredoxin glutathione reductase | 3% of 360,000 active | Potency, µM (doses to about 114 µM), for the others: at the highest dose activity change, negative = inhibition, hits mostly inhibitors | Q962Y6 | purified TGR, DTNB reduction, TNB absorbance 405 nm; also: potency is read from the fitted curve at half-maximal effect; nearly all actives have a fitted effect of over 60% in size
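First, TGR (20 nM dispensed) and NADPH were mixed with compound. Second, a 15 min room-temperature incubation followed. Third, further NADPH and then DTNB were added to start the reaction. Finally, TNB absorbance was monitored kinetically.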
Pf growth 48h: P. falciparum growth inhibition at 48 hours (one generation); P. falciparum luciferase growth in erythrocytes, 48 h; Potency, µM (series often up to 28.7 µM), without a hit: top-dose activity change, negative = inhibition, most hits filed as inhibitors; 5.9% of 310,000 active; also: potency is read from the fitted curve at half-maximal effect
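Firefly luciferase activity from engineered P. falciparum reports growth; inhibitors lower the luminescent signal. Cultures contained 2% hematocrit erythrocytes at 0.1% final parasitemia.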
Active calls of the source: *; ? = inconclusive; · = no result given; [ ] = dose if it differs, or a comment. This is a sample that favours compounds with a hit; in the whole collection about 14% have one here. Unless noted, calls follow the shape of the dose curve; as a rule, active = well fitted curve in the direction sought with a large enough effect; inconclusive = small, poorly fitted or top-dose-only effect, or another doubt; inactive = no such curve, though single readings can be large; an effect the other way counts as inactive or inconclusive. % is scaled to controls: 0 for no effect and ±100 for the full control effect.

SMILES | Giardia FBPA inh | Pf growth 96h | HCMV antiviral | Sm TGR block | Pf growth 48h
OCC[C@@H]1C[C@H](O)[C@@H](O)[C@]2(OCc3ccc(CO)cc32)O1 | · | · | -16.6 | · | ·
O=C(Cc1sc(-c2ccccc2Cl)nc1-c1ccccc1)Nc1ccc(F)cc1 | -4.4% | · | -60.2* | -4.0% | ?
Cc1cc(-c2ccc(Cl)cc2)n2nc(C)cc2n1 | 2.7% | 10.4µM* | 20.6 | 1.3% | -1.0%
CN(C(=O)c1ccc(NC(=O)Cc2cccc(NC(=O)C3CCCN(C(=O)CCc4ccccc4)C3)c2)cc1)C1CCCC1 (stereo not drawn) | · | ? | -4.8 | 2.1% | 0.117µM*
Cc1ccc(/C=N/NC(=O)C(C)Oc2cccc3ccccc23)o1 (stereo not drawn) | -16.7% | 54.6% | -66.3* | -51.2% | -10.5%
Nc1ccccc1C(=O)c1ccccc1 | -0.3% | 15.6% | 19.9 | 5.6% | ·
CCCCc1ccc(NS(=O)(=O)N(C)C)cc1 | -4.1% | 10.4µM* | 48.5 | 1.1% | 23.8%
O=S(=O)(NCCc1ccccc1)c1cccs1 | 2.3% | 25.6% | 1.7 | 7.4% | 16.8%
CCOC(=O)C1=C(COC(=O)c2ccc([N+](=O)[O-])o2)NC(=O)NC1C (stereo not drawn) | · | -29.0% | -29.6 | ? | -2.7%
CC(C)(Oc1ccc(Cl)cc1)C(=O)NC1CC1 | · | -10.7% | 10.5 | 0.2% | ?
COc1ccc(C(c2c(O)cc(C)n(Cc3ccco3)c2=O)N2CCN(c3ccccc3)CC2)cc1 (stereo not drawn) | · | · | 8.7 | 3.16µM* | ·
CC[C@]1(c2ccccc2)NC(=O)N(C)C1=O | -5.5%[21.7 µM] | · | · | · | ·
CC(C)N1CCN(S(=O)(=O)c2ccccc2)CC1 | ? | 13.5% | -15.9 | 11.1% | 12.2%
Cc1cc(OC(C)C(=O)NCC2CCC(C(=O)O)CC2)c2c(C)c(Cc3ccccc3)c(=O)oc2c1 (stereo not drawn) | 4.7% | 10.4µM* | -11.0 | ? | ?
O=C(Nc1nc(-c2ccccc2)cs1)c1ccccc1NS(=O)(=O)c1ccc(F)cc1 | 5.0% | 3.7µM* | -100.2* | -2.3% | 13.1µM*
CN(C)Cc1nnnn1-c1ccccc1 | -0.2% | 11.5% | -32.8 | 16.0% | 18.8%
O=C(Cn1ncc(Cl)c(Cl)c1=O)NC(=O)NC1CCCCC1 | · | · | -94.3* | · | ·
N#CC(C(=O)C1CCCCC1)c1nc2ccccc2[nH]1 (stereo not drawn) | -26.1% | ? | -99.1* | 4.1% | ?
COc1ccc(C2=NOC(C(=O)Nc3cccc(O)c3)C2)cc1 (stereo not drawn) | 5.1% | 5.22µM* | 39.4 | -9.0% | 22.6%
Oc1ccc(/C=N/Nc2cccc3cccnc23)c(O)c1 | -14.7% | 52.8% | -21.7 | -5.7% | 55.5%
COc1nnc(-c2ccc(C)c(S(=O)(=O)NC(C)C)c2)c2ccccc12 | 5.8% | 2.62µM* | · | -12.1% | ·
O=C(/C=C/Sc1ccccc1)c1ccc(Cl)cc1 | 0.7% | ? | -76.3* | 31.6µM* | ·
Nc1nc(CSc2nnnn2-c2ccccc2)nc(N2CCCc3ccccc32)n1 | -11.3% | · | -17.8 | -2.5% | 10.4µM*
CC(=O)Nc1ccc(S(=O)(=O)Oc2ccc(C(=S)N3CCC(O)CC3)cc2)cc1 | 12.4% | -18.7% | -72.4* | -1.7% | 11.1%
O=C(c1ccco1)N1CCN(c2nc(C3CC3)nc3c2nnn3Cc2ccccc2Cl)CC1 | 4.3% | -5.8% | -36.3 | 1.1% | 6.57µM*
SMILES | Giardia FBPA inh | Pf growth 96h | HCMV antiviral | Sm TGR block | Pf growth 48h
COc1ccc(C(=O)Nc2sc3c(c2C(=O)NCc2ccco2)CCCC3)cc1OC | -5.2% | 3.29µM* | -32.7 | -17.0% | ·
O=C1CCC[C@H]2[C@@H](Cc3ccccc3)[C@@H](NCC3CCCCC3)CC[C@]23CCCN13 | · | · | 12.8 | · | ·
COc1cccc(NC(=O)Cn2cc(S(=O)(=O)N3CCCC3)c(S(=O)(=O)N3CCCC3)c2)c1 | · | · | 22.4 | 19.8% | ·
O=C(O)CNC(=O)CCCn1nnc2ccccc2c1=O | 2.9% | 67.0% | -18.5 | 5.4% | 2.8%
Cc1ccc2cc3c(N)c(C(=O)N4CCOCC4)sc3nc2c1 | -10.5% | 0.0% | 118.8 | -25.8% | 128.3%
S=C(NCC1CCCO1)NC1CCCCC1 (stereo not drawn) | -8.3% | 2.4% | -1.2 | 11.9% | 19.3%
O=C(O)Cc1cc2ccccc2nc1C(=O)O | -25.8% | · | · | · | ·
COc1ccc(CC(=O)OCC(=O)NCc2ccc3c(c2)OCO3)cc1OC | · | · | 15.8 | · | ·
c1ccc(-n2nnnc2SCCCSc2nc3ccccc3s2)cc1 | -2.2% | 4.15µM* | 108.7 | 1.4%[11.4 µM] | ·
COc1ccc(N2C(=O)C3C(c4ccc(C(=O)O)cc4)NC(Cc4ccccc4)(C(=O)O)C3C2=O)c([N+](=O)[O-])c1 (stereo not drawn) | 15.0% | 2.94µM* | -21.9 | -29.4% | 12.4%
C[C@]12CC[C@H](O)C[C@@H]1CC[C@@H]1[C@@H]2CC[C@]2(C)C(=O)CC[C@@H]12 | 0.8% | 34.2% | 20.0 | 4.1% | 0.2%
C=CCN1C(=O)S/C(=C/c2ccsc2)C1=O | -0.3% | 36.1% | -15.2 | 6.8% | 47.3%
COc1ccc(CCNc2nc(-c3ccc(O)cc3)cs2)cc1OC | -11.1% | 10.4µM* | ? | -26.4% | ?
CCCC(=O)NC(c1cccc([N+](=O)[O-])c1)c1ccc2cccnc2c1O (stereo not drawn) | · | · | -98.5* | · | ·
COCCNC(=S)N/N=C/c1ccc([N+](=O)[O-])cc1 | -4.8% | 39.8% | 18.0 | -1.6% | 4.3%
O=C(O)c1ccc(N/N=C/c2ccc(OC(=O)c3ccccc3Cl)cc2)cc1 | 8.9% | 157.6% | -67.6* | -1.2% | 41.0%
CCN1C(C(=O)c2ccccc2)=C(OC(=O)COc2ccc(OC)cc2)c2ccccc2S1(=O)=O | · | · | ? | 11.2µM* | ·
COc1ccccc1NC(=O)c1ccc(NC(=O)c2ccco2)cc1 | 0.4% | -0.7% | ? | -14.4% | ?
O=C(O)c1cccnc1SCc1cccc(Br)c1 | -4.5% | -7.9% | 53.5 | 12.3% | 1.65µM*
C#CCOCCOCCOCCNc1nc(N2CCOCC2)nc(N2CCN(C(=O)Cn3cc(CCCCN)nn3)CC2)n1 | · | · | -5.4 | · | ·
CN(Cc1ccccc1)Cc1nc2c(c(=O)n(C)c(=O)n2C)n1Cc1ccc(F)cc1 | -4.4% | 11.7µM* | -5.7 | 6.1% | 11.7µM*
Cc1ccc2nc3sc(C(=O)Nc4c(C)[nH]c(=O)[nH]c4=O)c(N)c3cc2c1 | 5.9% | 8.28µM* | -18.3 | 2.3% | 35.2%
COc1ccc2c(c1)CCC1C2CC[C@@]2(C)C(O)CCC12 (stereo partly drawn) | 4.0% | · | · | · | ·
Cn1nc([N+](=O)[O-])nc1N1CCOCC1 | -2.5% | 9.9% | 4.0 | 13.0% | 8.5%
COc1cccc(C(=O)NC2CCCC2)c1 | -0.3% | 4.65µM* | -6.4 | · | 13.8%
CCOCCSc1nc2c(c(-c3cccs3)c1C#N)CC/C2=C/c1cccs1 | -6.7% | -0.1% | -11.8 | 44.7µM* | -2.5%
CCOC(=O)c1[nH]c(C(=O)O)c(CCC(=O)OC)c1C | 0.3% | 11.7µM* | -2.4 | 4.7% | 0.9%
